Measured values reported in PubChem BioAssay (NCI).
Compounds without any hit were thinned out: in the full panel of roughly 83,000, 20% have a hit.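 A percent growth of 40 corresponds to 60% growth inhibition; 0 means no net growth; -100 means all cells died. Active threshold: below 10.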 Activity calls are given as the source filed them.

Tested on: SN12C renal
Experiment: NCI-60 one-dose screen, 48 h (100 = growth as untreated, 0 = no growth, -100 = all killed)
Conditions: 10 µM unless noted

Structure (SMILES)	growth
NC(=O)C(=O)c1ccccc1NC=O	96.6% (inactive)
N#Cc1c(-c2ccccc2)[nH]c2ncc(-c3ccccc3)n2c1=O	99.5% (inactive)
O=S(=O)(Nc1cc(Cl)ccc1Cl)c1ccc(-c2cnc(C3CC3)o2)cc1	60.3% (inactive)
COc1cc(C2CC(c3ccc(Nc4nc(Nc5ccc(Cl)cc5)nc(Nc5ccc(Cl)cc5)n4)cc3)=NN2C(C)=O)cc(OC)c1OC (stereo not given)	102% (inactive)
N#Cc1c(-c2ccc(Cl)cc2)c(C#N)c2c(C#N)c(N)nn2c1N	87.8% (inactive)
CC(=O)N1N=C(c2ccc(Nc3nc(Nc4ccccc4)nc(Nc4ccccc4)n3)cc2)CC1c1cccc([N+](=O)[O-])c1 (stereo not given)	96.3% (inactive)
N#CC1=C(c2ccccc2)Nc2c(c(-c3ccc(Cl)cc3)nn2-c2ccccc2)C12C(=O)Nc1ccc(Cl)cc12 (stereo not given)	84.9% (inactive)
O=C(Nc1nc2ccc(C(=O)N3CCN(/C=C/c4ccccc4)CC3)cc2s1)c1ccc(NCCc2ccccc2)c([N+](=O)[O-])c1	61.3% (inactive)
Cc1ccc(/C=C2\COc3ccc(O)cc3C2=O)cc1	79.9% (inactive)
CCNCCNc1cc(C2CCCCC2)c(C#N)c2nc3ccccc3n12	12.8% (inactive)
Nc1c(C(=O)Nc2ccncc2)sc2nc3c(cc12)C(O)CCC3 (stereo not given)	96.3% (inactive)
C=CCN=c1sc2c(n1NC(=O)c1cc3ccc1CCc1ccc(cc1)CC3)C(=O)c1ccccc1C2=O	-96.6% (active)
Cc1nc2sc(C(=O)Nc3cccc(Br)c3)c(N)c2cc1C(O)c1ccccc1 (stereo not given)	22.4% (inactive)
Cc1cc(S(=O)(=O)/N=C(\N)n2nc(C)c(C)c2C)c(SCc2ccccc2)cc1Cl	76.3% (inactive)
Oc1ccc(Cl)cc1/C=N\NC(=S)N/N=C/c1cc(Cl)ccc1O	45.9% (inactive)
O=C(/C=C/c1cccs1)Nc1ncc(Cc2ccccc2F)s1	41.3% (inactive)
COC(=O)CC[C@H](C)[C@H]1CC[C@H]2[C@@H]3CC[C@@H]4CC5(CC[C@]4(C)[C@H]3CC(=O)[C@]12C)Nc1ccccc1NC5=NC(C)(C)C (stereo not given in full)	87.9% (inactive)
CC1CCc2c(C(=O)Nc3ncc(Cc4cccc([N+](=O)[O-])c4)s3)csc2C1 (stereo not given)	41.7% (inactive)
O=C1/C=C/[C@@H](O)[C@@H]2C[C@@H](O)C[C@H]2/C=C/CCC[C@H](CCc2ccccc2)O1	11.8% (inactive)
O=C(Nc1ccccc1O)c1ccc(CNC(=O)c2sccc2Nc2ccnc(C(F)(F)F)c2)cc1	57.8% (inactive)

Structure (SMILES)	growth
COc1ccc(C(=O)/C=C/c2c(C(F)(F)F)nc3ccccn23)cc1OC	16.1% (inactive)
CCC(=C(c1ccc(OCCN2CCCCC2)cc1)c1ccc(OCCN2CCCCC2)cc1)c1ccc(Cl)cc1	-94.9% (active)
O=C1Nc2ccc(C(=O)O)cc2/C1=N/c1nnc(Sc2ccccc2)s1	96.9% (inactive)
CCN1CCN(C(=O)[C@]23CCC(C)(C)C[C@@H]2C2=CC[C@@H]4[C@@]5(C)CCC(=O)C(C)(C)[C@@H]5CC[C@@]4(C)[C@]2(C)CC3)CC1	51.8% (inactive)
Nc1ncnc2c1C(c1ccccc1)c1ccc3ccccc3c1O2 (stereo not given)	73.6% (inactive)
Cn1cc(-c2ccc3nc(-c4ccc(CC(=O)ONc5cc(C(C)(C)C)on5)cc4)cnc3c2)cn1	26.1% (inactive)
Cc1ccc2c(c1)=C/C(=C\c1cc(-c3ccccc3)oc1O)C(=O)N=2	106% (inactive)
COc1ccc(-c2nc3c(ncc4ccc(=O)[nH]c43)s2)cc1	78.2% (inactive)
CC1CN(S(=O)(=O)c2oc(-c3ccc(Cl)cc3)nc2C#N)CC(C)O1 (stereo not given)	85.5% (inactive)
C#CCOC(=O)/C=C/c1cn(-c2ccccc2)nc1-c1ccc(OC)cc1	77.3% (inactive)
O=C(Nc1cccc(Cl)c1)Nc1cccc(Cn2c(=O)[nH]c3ccc(Oc4ncccn4)cc3c2=O)c1	76% (inactive)
COc1ccc(/C=C/C(=O)c2cc3c(N)c(C(=O)Nc4cccc5ccccc45)sc3nc2C)cc1	87.5% (inactive)
CCCNc1nc2ccccc2c2c1S(=O)(=O)c1ccc(Cl)cc1C2=O	-1.38% (active)
NC(=O)CSc1oc(-c2ccccc2)nc1S(=O)(=O)c1ccc(Br)cc1	65.7% (inactive)
N#CSc1c[nH]c2cccc(/C=C/C(=O)/C=C(/C=C/c3cccc4[nH]cc(SC#N)c34)OB(F)F)c12	-21.8% (active)
C=C1C(=O)O[C@H]2[C@H]1CC/C(COC(=O)NCc1ccc(Cn3c(=O)sn(CCCCC)c3=O)cc1)=C\CC[C@@]1(C)O[C@@H]21	22.8% (inactive)
N#CC(C#N)N=Nc1ccc(Br)cc1	21.3% (inactive)
COc1ccc(-c2noc(C(=O)O)c2-c2cc(OC)c(OC)c(OC)c2)cc1	38.4% (inactive)
COc1c(B(O)O)cccc1-c1cc(C)c2c(ccc3[nH]ncc32)n1	60.5% (inactive)
COc1ccc2cc1Oc1ccc(cc1)C[C@H]1c3c(cc4c(c3Oc3cc5c(cc3OC)CCN(C)[C@@H]5C2)OCO4)CCN1C	60.3% (inactive)
